From PubChem BioAssay (NCATS)
Unmarked numbers belong to inactive results. Calls of active or inactive are those of the source. Calls follow the shape of the dose curve; as a rule, active = well fitted curve in the direction sought with a large enough effect; inconclusive = small, poorly fitted or top-dose-only effect, or another doubt; inactive = no such curve, though single readings can be large or run the other way.

Biological target: Alpha-galactosidase (Coffea arabica) (UniProt Q42656)
Experiment: Counterscreen for Glucocerebrosidase Inhibitors: qHTS Assay for Coffee Bean alpha-Galactosidase at pH 4.5 (AID 957);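 also: plate controls were enzyme alone for no effect and no enzyme for full effect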
Settings: purified coffee bean alpha-galactosidase, fluorogenic substrate; series mostly up to 76.9 µM; activity change, negative = inhibition: at the top concentration
Method in brief: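 AC50 values derive from Hill-equation modeling of concentration-response data, normalized to no-enzyme and full-activity controls. The pH 4.5 citrate assay used 2 nM coffee bean enzyme and 80 uM fluorogenic substrate for 20 min.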

Chain of Alpha-galactosidase (Coffea arabica) (Q42656 whole entry, looked up): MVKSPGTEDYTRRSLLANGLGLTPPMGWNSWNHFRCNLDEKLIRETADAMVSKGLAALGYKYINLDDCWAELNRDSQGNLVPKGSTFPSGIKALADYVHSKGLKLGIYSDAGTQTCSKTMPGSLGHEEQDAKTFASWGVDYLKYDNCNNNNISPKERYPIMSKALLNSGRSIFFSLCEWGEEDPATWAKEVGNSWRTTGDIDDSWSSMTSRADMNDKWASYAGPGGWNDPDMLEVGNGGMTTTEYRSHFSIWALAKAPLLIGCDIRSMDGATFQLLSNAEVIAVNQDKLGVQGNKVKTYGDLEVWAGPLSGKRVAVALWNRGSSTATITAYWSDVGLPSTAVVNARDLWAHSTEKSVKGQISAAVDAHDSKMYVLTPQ

Row | Compound | activity change, negative = inhibition | outcome
1 | Cc1[nH]c(=O)c(C#N)cc1-c1ccncc1 | 2.19% | –
2 | CC(=O)N[C@@H](CS)C(=O)O | -0.64% | –
3 | CC(=O)[C@H]1CC[C@H]2[C@@H]3CC[C@H]4C[C@H](O)CC[C@]4(C)[C@H]3C(=O)C[C@]12C | 1.84% | –
4 | CC1(C)NC(=O)N(c2ccc([N+](=O)[O-])c(C(F)(F)F)c2)C1=O | -4.57% | –
5 | Nc1nc2c(ncn2COCCO)c(=O)[nH]1 | 1.55% | –
6 | NN=C(N)N | – | inactive
7 | Cc1cn([C@H]2C=C[C@@H](CO)O2)c(=O)[nH]c1=O | -0.871% | –
8 | O=C1CCc2cc(OCCCCc3nnnn3C3CCCCC3)ccc2N1 | 3.29% | –
9 | CC[N+](CC)(CC)CC | -1.09% | –
10 | CCCCc1oc2ccccc2c1C(=O)c1cc(I)c(OCCN(CC)CC)c(I)c1 | -7.33% | –
11 | CN(C)CCC=C1c2ccccc2C=Cc2ccccc21 | -7.71% | –
12 | Cc1oncc1C(=O)Nc1ccc(C(F)(F)F)cc1 | 3.58% | –
13 | Nc1ccncc1 | -2.45% | –
14 | c1ccc(C2CC2)c(OCC2=NCCN2)c1 | -1.29% | –
15 | NC[C@H](O)c1ccc(O)c(O)c1 | – | inactive
16 | CNCCCC1c2ccccc2C=Cc2ccccc21 | -0.859% | –
17 | CN(C)CCC[C@@]1(c2ccc(F)cc2)OCc2cc(C#N)ccc21 | 0.234% | –
18 | COc1ccc(Cc2nccc3cc(OC)c(OC)cc23)cc1OC | -2.91% | –
19 | COc1ccc(Cl)cc1C(=O)NCCc1ccc(S(=O)(=O)NC(=O)NC2CCCCC2)cc1 | 1.42% | –
20 | CC(C)[N+](C)(CCOC(=O)C1c2ccccc2Oc2ccccc21)C(C)C | -0.902% | –
21 | N[C@@H]1CONC1=O | – | inactive
22 | NNc1nncc2ccccc12 | 0.127% | –
23 | CCN(CC)CCOC(=O)C1(C2CCCCC2)CCCCC1 | -7.38% | –
24 | CN(C)CCCN1c2ccccc2CCc2ccc(Cl)cc21 | -5.04% | –
25 | CN(C)c1nc(N(C)C)nc(N(C)C)n1 | -0.867% | –
26 | Fc1ccc(C(OCCN2CCN(CCCc3ccccc3)CC2)c2ccc(F)cc2)cc1 | -4.47% | –
27 | NC(=O)OCC(COC(N)=O)c1ccccc1 | -1.43% | –
28 | Cn1cnc([N+](=O)[O-])c1Sc1ncnc2nc[nH]c12 | -1.13% | –
29 | O=c1c(O)c(-c2ccc(O)c(O)c2)oc2cc(O)cc(O)c12 | 0.726% | –
